Test results published in PubChem BioAssay (Tox21).
Values without a mark were called inactive. The call rests on the fitted dose curve.

Assay: qHTS assay to identify small molecule agonists of the sonic hedgehog signaling (Shh) pathway (AID 1259368);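 further: NIH/3T3-derived 3T3Gli1-Luc cells carrying a stable Gli1-driven firefly luciferase reporter; nearly all actives have a fitted effect of over 15% in size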
Settings: NIH/3T3 Gli1-Luc reporter, luciferase, 24 h, stronger effect = higher value; series mostly up to 92.4 µM; activity change: at the top concentration
Excerpt: National Center for Advancing Translational Sciences [NCATS]
NIH Chemical Genomics Center [NCGC]
U.S. Environmental Protection Agency [EPA]
National Institutes of Environmental Health Sciences [NIEHS]
National Toxicology Program [NTP]
The sonic hedgehog (Shh) pathway is essential for normal embryonic development. Dysregulation of the Shh pathway can cause severe developmental defects in organs. Therefore chemicals that interfere with the pathway are potential developmental toxicants. A cell line designated 3T3Gli1-Luc (DMB/OARSA/CFSAN/FDA, Laurel, MD), a NIH/3T3 derived clone containing stably integrated Gli1-Luc reporter is used to detect chemical interference of the Shh pathway, by changes in the expression of the firefly Luc gene under the control of the Gli1 transcriptional response element. This cell line was used to screen Tox21 libraries for identifying and prioritizing the potential developmental toxicants that interfere Shh pathway.
3T3 Gli1-Luc cells were dispensed at 2,000 per well in 5uL of culture medium into white solid bottom 1536-well plates (Greiner Bio-One, Monroe, NC) using a Multidrop Combi (Thermo Scientific, Waltham, MA) dispenser. The assay plates were incubated at 37 C and 5% CO2 for 4hr, and then 23nL of compounds dissolved in DMSO and positive control were transferred using a Pintool station (Wako, San Diego, CA). The assay plates were incubated at 37C and 5% CO2 for 24hr. For luciferase read, 4uL of Amplite Luciferase reporter gene assay reagent (AAT Bioquest, Inc. Sunnyvale, CA) was added to each well of the assay plates using Flying Reagent Dispenser (FRD, Aurora Discovery, San Diego, CA) and incubated at room temperature for 30min. The luminescence signal was measured using a ViewLux plate reader (Perkin Elmer, Shelton, CT).
On the % scale 0 is the no-effect control and ±100 the full control effect.

Structure (SMILES)	activity change
CC(C)COP(=O)(OCC(C)C)OCC(C)C	0.833%
COc1ccc(C(=O)N2CCCC2=O)cc1	-0.267% [at 42.5 µM]
CC1(C)CON(Cc2ccccc2Cl)C1=O	-1.7%
[Cl][Sn]([Cl])([Cl])[Cl]	0.48%
CCOP(=S)(OCC)Oc1nc(Cl)n(C(C)C)n1	0.458%
C[C@]1(O)CC[C@H]2[C@@H]3CCC4=CC(=O)CC[C@]4(C)[C@@]3(F)[C@@H](O)C[C@@]21C	-1.14%
BrCCCCCCBr	0.0138%
CC(CCc1ccccc1)NC(C)C(O)c1ccc(O)cc1 (stereo not given)	0.579% [at 42.5 µM]
CCCCCCI	0.606%
CCC(=O)C(CCN(C)C)(c1ccccc1)c1ccccc1	-0.0329% [at 42.5 µM]
CCC(Cl)[N+](=O)[O-] (stereo not given)	-0.398%
COc1cc(C[C@@H](C)N)c(OC)cc1C	0.113%
Cc1ncc2n1-c1ccc(Cl)cc1C(c1ccccc1F)=NC2	-3.45% [at 42.5 µM]
O=C(O)C(Br)CBr (stereo not given)	0.295%
CCOC(=O)C1(c2ccccc2)CCN(CCc2ccc(N)cc2)CC1	2.31% [at 42.5 µM]
ClC(Cl)(Cl)C(Cl)(Cl)Cl	-0.394%
COC(=O)C1=CCCN(C)C1	-0.234% [at 42.5 µM]
CC(=O)CCc1ccc2c(c1)OCO2	0.698%
CSc1ccc(C(=O)C(C)(C)N2CCOCC2)cc1	-0.0401%
CC(C1CC1)C(O)(Cn1cncn1)c1ccc(Cl)cc1 (stereo not given)	0.238%

Structure (SMILES)	activity change
CC(C)[N+](=O)[O-]	0.0052%
CCC(C)n1c(=O)[nH]c(C)c(Br)c1=O (stereo not given)	-1.84%
CNCC(=O)c1ccc(O)c(O)c1	1.31% [at 42.5 µM]
CCOP(=O)(N=C1SCCS1)OCC	0.339%
Cc1cccc(C#N)c1	0.636%
Nc1cnn(-c2ccccc2)c(=O)c1Cl	-0.154%
CCC(=O)c1ccccc1	-0.226%
CCS(=O)(=O)CCSP(=O)(OC)OC	2.37%
Fc1ccc(C2(Cn3cncn3)OC2c2ccccc2Cl)cc1 (stereo not given)	-0.472%
Nc1cc(Cl)ccc1O	-20.7%
CCCSC(=O)N(CCC)CCC	-0.0181%
[As]#[In]	0.085%
O=C1CN=C(c2ccccc2)c2cc([N+](=O)[O-])ccc2N1	-0.748% [at 42.5 µM]
CCCSP(=O)(OCC)Oc1ccc(Br)cc1Cl (stereo not given)	-1.98% [at 42.5 µM]
O=C1c2ccccc2C(=O)c2ccccc21	1.5% [at 18.9 µM]
ClC(Cl)Br	0.19%
C#C[C@]1(O)C=C[C@H]2[C@@H]3CCC4=CC(=O)CC[C@@H]4[C@H]3CC[C@@]21CC	-0.656% [at 42.5 µM]
COc1cc2c(cc1OC)[C@@]13CCN4CC5=CCO[C@H]6CC(=O)N2[C@H]1[C@H]6[C@H]5C[C@H]43	-0.889%
ClC(Br)Br	-0.131%
CCOP(=S)(OCC)Oc1ncn(-c2ccccc2)n1	3.16%
